Records with an inconclusive call do not appear. Calls of active or inactive are those of the source. The calls were made as follows: active = hit-call score of the fitted dose curve at least 0.9, where 1 is the maximum; inconclusive = response in the unintended direction; inactive = score below 0.9.
These compounds were tested against human MAP Kinase-Activated Protein Kinase 5 (MAPKAPK5), MAPKAPK5 (gene 8550) (UniProt Q8IW41) (assay: NVS_ENZ_hMAPKAPK5: NovaScreen (NVS) Enzymatic Assay for human MAP Kinase-Activated Protein Kinase 5 (MAPKAPK5)).
Chain of human MAP Kinase-Activated Protein Kinase 5 (MAPKAPK5), MAPKAPK5 (gene 8550) (Q8IW41 whole entry, looked up): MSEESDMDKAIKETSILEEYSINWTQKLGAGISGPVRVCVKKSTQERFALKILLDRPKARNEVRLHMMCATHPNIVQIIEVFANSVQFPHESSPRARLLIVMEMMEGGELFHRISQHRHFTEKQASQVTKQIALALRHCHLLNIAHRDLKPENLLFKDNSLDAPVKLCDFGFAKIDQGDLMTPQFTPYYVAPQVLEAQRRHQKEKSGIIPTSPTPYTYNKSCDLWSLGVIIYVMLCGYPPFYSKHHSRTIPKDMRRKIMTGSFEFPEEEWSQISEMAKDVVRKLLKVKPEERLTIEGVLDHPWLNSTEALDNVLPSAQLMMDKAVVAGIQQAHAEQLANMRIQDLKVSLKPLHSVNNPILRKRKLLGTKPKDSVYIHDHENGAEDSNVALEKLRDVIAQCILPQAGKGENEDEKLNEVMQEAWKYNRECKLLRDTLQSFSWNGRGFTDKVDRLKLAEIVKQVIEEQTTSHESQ
Description: NVS_ENZ_hMAPKAPK5 is a biochemical, single-readout assay that uses extracted gene-proteins in a cell-free assay. Measurements were taken 1 hour after chemical dosing in a 384-well plate.NVS_ENZ_hMAPKAPK5 is one of one assay component(s) measured or calculated from the NVS_ENZ_hMAPKAPK5 assay. It is designed to make measurements of enzyme activity, a form of enzyme reporter, as detected with fluorescence intensity signals by Fluorescence and electrophoretic mobility shift technology.Data from the assay component NVS_ENZ_hMAPKAPK5 was analyzed into 1 assay endpoint. This assay endpoint, NVS_ENZ_hMAPKAPK5, was analyzed in the positive analysis fitting direction relative to DMSO as the negative control and baseline of activity. Using a type of enzyme reporter, loss-of-signal activity can be used to understand changes in the enzymatic activity as they relate to the gene MAPKAPK5. Furthermore, this assay endpoint can be referred to as a primary readout, because this assay […]. To generalize the intended target to other relatable targets, this assay endpoint is annotated to the kinase intended target family, where the subfamily is serine/threonine kinase.
Binding assays used specific radioligands (tritiated, iodinated) with non-radioactive competitive displacement ligands in agonist or antagonist protocols (as indicated) and various reference compounds and inhibitors to titrate specific binding to receptors and transporters. Most enzyme assays (CYPs, kinases, phosphatases, proteases, HDACs) used recombinant protein and specific substrates (fluorescence mostly, some colorimetric and radioactive) and inhibitors, followed by a biochemical separation of substrate and product. All assays for the biochemical HTS were initially run in duplicate at a single concentration (10 uM for CYP450 assays and 25 uM for all others). Assay-chemical combinations meeting a pre-defined threshold (e.g., 30% inhibition and other criteria defined below) were then run in singleton concentration-response format with maximum concentration of 20 uM for CYPs and 50 uM for all others. Each assay was run with positive and negative controls, and concurrent controls on every plate. The follow-up (secondary) screen tested active chemical-pairs in concentration series, as well as a few additional assays not tested in the primary screen, some selected negative inactives, and several cases re-run in the concentration series for confirmatory purposes.

SMILES	outcome	AC50
CCN(CC)C(=O)c1cccc(C)c1	inactive	–
O=C(Nc1ccc([N+](=O)[O-])cc1Cl)c1cc(Cl)ccc1O	inactive	–
CCOC(=O)[C@H](C)Oc1ccc(Oc2nc3ccc(Cl)cc3o2)cc1	inactive	–
S=C([S-])NCCNC(=S)[S-].[Mn+2]	–	0.789 µM (active)
N#CSCSc1nc2ccccc2s1	–	14.7 µM (active)
S=C(S)NCCNC(=S)S.[Mn+2].[S-]C([S-])=NCCN=C([S-])[S-].[Zn+2]	–	2.41 µM (active)
O=C(O)C1(C(=O)Nc2ccc(Cl)cc2Cl)CC1	–	19.1 µM (active)

Source: PubChem BioAssay AID2283176 (EPA ToxCast)
